Source: PMC5700166
Changes are numbered by the printed parent chain.

How the values were obtained:
Assay in all cases: protein-binding microarray (PBM); PBM: ~300 nM protein, 6 mM HEPES pH 7.8, 80 mM KCl, 0.5 mM EDTA, 0.5 mM EGTA, 6% glycerol, 35 ng/ul poly-dIdC, 1% milk, 1 h, room temperature; Ap Aiptasia and Nv Nematostella (sea anemones) / Co Capsaspora / Aq Amphimedon (sponge) / Dm Drosophila / Hu human; RHD is the Rel homology domain; high values mean tight binding
Details in all cases: dsDNA, one strand shown
GST-Ap-NF-kB RHD = molecular target: T1, GST-Ap-NF-kB RHD (Exaiptasia pallida (Aiptasia), UniProt A0A913YAJ5 2-422)
T1 sequence: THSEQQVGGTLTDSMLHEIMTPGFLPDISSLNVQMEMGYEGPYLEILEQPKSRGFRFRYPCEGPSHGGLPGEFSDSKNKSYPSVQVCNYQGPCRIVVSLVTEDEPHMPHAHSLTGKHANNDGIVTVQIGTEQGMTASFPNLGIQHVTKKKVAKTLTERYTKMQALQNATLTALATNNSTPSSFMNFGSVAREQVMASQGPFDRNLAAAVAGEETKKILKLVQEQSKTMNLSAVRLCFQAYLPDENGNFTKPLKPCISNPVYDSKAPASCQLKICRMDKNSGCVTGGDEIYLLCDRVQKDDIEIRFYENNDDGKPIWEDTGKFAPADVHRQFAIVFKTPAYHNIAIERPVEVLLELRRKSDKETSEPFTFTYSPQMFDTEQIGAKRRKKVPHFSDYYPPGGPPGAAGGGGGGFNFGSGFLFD

[1] = molecular target: T2, GST-Nv-NF-kB (Cys allele) (Nematostella vectensis, UniProt E5G601 2-411)
T2 sequence: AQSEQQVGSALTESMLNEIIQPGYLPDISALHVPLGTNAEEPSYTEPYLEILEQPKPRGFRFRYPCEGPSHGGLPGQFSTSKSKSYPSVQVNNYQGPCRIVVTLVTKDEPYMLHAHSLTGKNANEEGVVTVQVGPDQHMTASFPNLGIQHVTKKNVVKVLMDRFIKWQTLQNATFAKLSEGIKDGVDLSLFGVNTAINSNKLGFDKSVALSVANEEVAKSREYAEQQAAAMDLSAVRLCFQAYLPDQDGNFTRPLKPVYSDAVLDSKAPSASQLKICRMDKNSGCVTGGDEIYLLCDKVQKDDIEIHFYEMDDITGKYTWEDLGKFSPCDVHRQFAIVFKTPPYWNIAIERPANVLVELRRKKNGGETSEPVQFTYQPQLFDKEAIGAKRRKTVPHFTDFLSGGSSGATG

GST-Co-NF-kB = molecular target: T3, GST-Co-NF-kB (Capsaspora owczarzaki, UniProt F1ARL5 200-546)
T3 sequence: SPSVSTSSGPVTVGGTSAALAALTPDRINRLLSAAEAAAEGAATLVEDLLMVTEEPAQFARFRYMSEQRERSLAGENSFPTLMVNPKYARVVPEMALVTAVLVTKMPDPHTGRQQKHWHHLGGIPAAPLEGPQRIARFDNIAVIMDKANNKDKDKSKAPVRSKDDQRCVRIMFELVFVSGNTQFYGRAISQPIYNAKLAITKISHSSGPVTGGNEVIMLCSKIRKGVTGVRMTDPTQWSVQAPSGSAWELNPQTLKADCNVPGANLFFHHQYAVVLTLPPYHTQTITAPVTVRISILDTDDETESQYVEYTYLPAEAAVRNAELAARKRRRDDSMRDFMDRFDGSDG

GST-Dm-Relish = molecular target: T4, GST-Dm-Relish (Drosophila melanogaster, UniProt Q94527 99-473)
T4 sequence: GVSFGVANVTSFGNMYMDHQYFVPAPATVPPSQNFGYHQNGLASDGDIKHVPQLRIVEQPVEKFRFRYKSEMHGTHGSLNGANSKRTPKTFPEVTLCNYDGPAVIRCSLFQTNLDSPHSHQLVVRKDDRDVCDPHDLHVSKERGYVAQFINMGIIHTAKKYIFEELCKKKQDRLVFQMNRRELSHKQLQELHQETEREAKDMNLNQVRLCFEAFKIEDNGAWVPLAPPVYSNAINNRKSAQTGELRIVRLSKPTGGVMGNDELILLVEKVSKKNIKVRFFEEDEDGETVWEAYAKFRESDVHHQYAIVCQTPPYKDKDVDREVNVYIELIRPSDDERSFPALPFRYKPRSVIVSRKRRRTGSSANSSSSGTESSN

GST-Aq-NF-kB = molecular target: T5, GST-Aq-NF-kB (Amphimedon queenslandica, UniProt A9Y5G7 2-389)
T5 sequence: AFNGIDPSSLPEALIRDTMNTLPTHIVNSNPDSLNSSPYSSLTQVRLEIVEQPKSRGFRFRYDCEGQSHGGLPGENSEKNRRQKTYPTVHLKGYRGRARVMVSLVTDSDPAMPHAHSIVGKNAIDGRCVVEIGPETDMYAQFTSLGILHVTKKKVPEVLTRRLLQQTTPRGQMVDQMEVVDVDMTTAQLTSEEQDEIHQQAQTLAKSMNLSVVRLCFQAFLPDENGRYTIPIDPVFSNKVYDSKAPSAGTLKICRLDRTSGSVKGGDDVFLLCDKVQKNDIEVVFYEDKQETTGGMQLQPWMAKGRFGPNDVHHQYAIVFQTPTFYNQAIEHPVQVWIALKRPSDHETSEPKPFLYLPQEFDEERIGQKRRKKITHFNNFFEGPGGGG

GST-Hu-p50 = GST-Hu-p50 (Homo sapiens, UniProt P19838 7-356)
[2] = molecular target: T6, GST-Nv-NF-kB (Ser allele) (Nematostella vectensis, UniProt A7UNT2 2-411)
T6 sequence: T2 sequence with Q21R, C66S, S207N, E215Q, V217A, E225K, A268E, D399E

Chain of GST-Hu-p50 (P19838 7-356): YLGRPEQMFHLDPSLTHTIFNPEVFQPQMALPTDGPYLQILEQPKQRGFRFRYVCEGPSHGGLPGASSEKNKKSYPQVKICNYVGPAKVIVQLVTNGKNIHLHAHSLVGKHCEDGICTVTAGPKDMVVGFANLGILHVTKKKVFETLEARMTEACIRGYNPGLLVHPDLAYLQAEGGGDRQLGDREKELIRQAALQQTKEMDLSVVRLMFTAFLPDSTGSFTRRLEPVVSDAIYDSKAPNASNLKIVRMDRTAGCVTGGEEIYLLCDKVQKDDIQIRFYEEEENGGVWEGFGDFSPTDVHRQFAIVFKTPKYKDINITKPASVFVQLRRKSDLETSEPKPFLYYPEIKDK

| Sequence | binding signal (GST-Ap-NF-kB RHD) [z-score] | binding signal [1] [z-score] | binding signal (GST-Co-NF-kB) [z-score] | binding signal (GST-Dm-Relish) [z-score] | binding signal (GST-Aq-NF-kB) [z-score] | binding signal (GST-Hu-p50) [z-score] | binding signal [2] [z-score] |
| --- | --- | --- | --- | --- | --- | --- | --- |
| CCGATTAACATCACCGAACCCCCTGATGTTAATCGGGTCTTGATTCGCTTGACGCTGCTG | 5.86 | 3.55 | 2.04 | 4.86 | 3.82 | 5.57 |  |
| CCGATTAACATCAGGGGGTATTATGATGTTAATCGGGTCTTGATTCGCTTGACGCTGCTG | 7.58 | 5.39 | 4.88 | 4.91 | 5.8 | 5.39 |  |
| CCGATTAACATCAAGGGAATTCCTGATGTTAATCGGGTCTTGATTCGCTTGACGCTGCTG | 7.9 | 8.71 | 3.76 | 7.95 | 8.11 | 5.3 |  |
| CCGATTAACATCAGGAGAGCCCCTGATGTTAATCGGGTCTTGATTCGCTTGACGCTGCTG | 3.65 | 3.73 |  | 2.24 | 6.28 | 3.2 | 1.67 |
| CCGATTAACATCAAAAGCCCCCATGATGTTAATCGGGTCTTGATTCGCTTGACGCTGCTG | 5.8 | 6.19 | 2.08 | 6.91 | 6.49 | 6.29 |  |
| CCGATTAACATCAGAAAGTCCCATGATGTTAATCGGGTCTTGATTCGCTTGACGCTGCTG | 5.73 | 7.09 |  | 6.06 | 5.57 | 4.63 | 6.43 |
| CCGATTAACATCAGAAAAATACCTGATGTTAATCGGGTCTTGATTCGCTTGACGCTGCTG | 1.31 | 2.43 |  | 4.9 | 3.17 | 3.16 | 3.74 |
| CCGATTAACATCAGGATAGCCCCTGATGTTAATCGGGTCTTGATTCGCTTGACGCTGCTG | 4 | 4.29 |  | 2.38 | 5.49 | 3.65 | 2.73 |
| CCGATTAACATCAGGAAGCCCCATGATGTTAATCGGGTCTTGATTCGCTTGACGCTGCTG | 4.01 | 4.13 |  | 5.38 | 4.02 | 3.77 | 2.15 |
| CCGATTAACATCAAAAAGCCCCTTGATGTTAATCGGGTCTTGATTCGCTTGACGCTGCTG | 7.33 | 9.57 |  | 8.7 | 7.9 | 6.72 | 7.49 |
| CCGATTAACATCAAGGGGTTTCCTGATGTTAATCGGGTCTTGATTCGCTTGACGCTGCTG | 6.93 | 5.76 |  | 7.98 | 6.62 | 5.36 | 4.08 |
| CCGATTAACATCACGGGATTACCTGATGTTAATCGGGTCTTGATTCGCTTGACGCTGCTG | 3.75 | 1.79 |  | 5.47 | 4.66 | 1.16 | 2.51 |
| CCGATTAACATCAAGGGACTTCCTGATGTTAATCGGGTCTTGATTCGCTTGACGCTGCTG | 6.06 | 7.09 | 1.07 | 7.2 | 6.58 | 5.08 |  |
| CCGATTAACATCAGAAAAGTACCTGATGTTAATCGGGTCTTGATTCGCTTGACGCTGCTG | 3.82 | 6.4 |  | 8.45 | 4.69 | 6.05 | 9.87 |
| CCGATTAACATCAGGGACTTCCATGATGTTAATCGGGTCTTGATTCGCTTGACGCTGCTG | 5.02 | 5.5 |  | 6.69 | 5.53 | 4.56 | 5.01 |
| CCGATTAACATCAGGAAATCACCTGATGTTAATCGGGTCTTGATTCGCTTGACGCTGCTG | 2.81 | 3.51 |  | 7.51 | 4.87 | 5.42 | 3.89 |
| CCGATTAACATCAAGGGGGGACTTGATGTTAATCGGGTCTTGATTCGCTTGACGCTGCTG | 4.76 | 5.56 | 5.68 | 5.09 | 5.14 | 5.19 |  |
| CCGATTAACATCAGGGGGAGTCATGATGTTAATCGGGTCTTGATTCGCTTGACGCTGCTG | 5.67 | 4.38 | 4.79 | 3.88 | 4.55 | 4.72 |  |
| CCGATTAACATCAGAACATCCCCTGATGTTAATCGGGTCTTGATTCGCTTGACGCTGCTG | 6.05 | 6.64 | 3.09 | 6.69 | 5.97 | 5.45 |  |
| CCGATTAACATCAGGGGGTTCACTGATGTTAATCGGGTCTTGATTCGCTTGACGCTGCTG | 5.94 | 4.09 | 2.91 | 10.4 | 5.84 | 5.34 |  |
| CCGATTAACATCAGGGACGCCCCTGATGTTAATCGGGTCTTGATTCGCTTGACGCTGCTG | 6.59 | 5.71 | 1.13 | 7.12 | 7.88 | 4.5 |  |
| CCGATTAACATCATGTATGCCCCTGATGTTAATCGGGTCTTGATTCGCTTGACGCTGCTG | 1.68 | 1.71 | 1.24 | 1.12 | 2.51 | 1.27 |  |
| CCGATTAACATCAGGAGACCCCCTGATGTTAATCGGGTCTTGATTCGCTTGACGCTGCTG | 5.3 | 3.64 | 1.61 | 5.66 | 6.55 | 4.1 |  |
| CCGATTAACATCACGAAAACCCCTGATGTTAATCGGGTCTTGATTCGCTTGACGCTGCTG | 6.45 | 5.36 | 2.45 | 7.06 | 5.3 | 6.06 |  |
| CCGATTAACATCAGGAACTCCCCTGATGTTAATCGGGTCTTGATTCGCTTGACGCTGCTG | 8.99 | 7.4 | 3.87 | 7.91 | 8.17 | 5.57 |  |
| CCGATTAACATCAAATTCCCTTATGATGTTAATCGGGTCTTGATTCGCTTGACGCTGCTG | 3.4 | 5.97 | 2.16 | 3.37 | 5.01 | 4.42 |  |
